Test results from PubChem BioAssay AID463173 (ICCB-Longwood Screening Facility, Harvard Medical School, 2010).
Hit rate of the full screen: of about 52,000 compounds, about 1,700 (3.3%) were called active. The list comes from a sample in which actives are over-represented; it also holds similar structures and randomly drawn compounds. A number with no mark means an inactive call. Rule as the data show it: active = survival mostly below about 52% (no sharp cut-off); inactive = mostly above about 56%.

Tested on: Wild type
Test: S. aureus survival, RN4220 and DeltatarO strains – OD600, teichoic acid synthesis inhibitors, primary screen (AID 463173)
Conditions: S. aureus RN4220 wild type/DeltatarO growth, OD600, 18 h, stronger effect = lower value, screened at 18.75 µg/mL (by protocol)

SMILES | survival
COc1ccc(-n2c(SC)nc3sc4c(c3c2=O)CCN(C(C)=O)C4)cc1 | 126%
Cc1ccc(Cl)cc1NC(=O)c1ccc(-c2nc(CSc3ccccc3)c(C)o2)cc1 | 55%
CCc1ccccc1NC(=O)[C@@H](c1ccccc1)N1Cc2ccccc2C1=O | 22%
Cc1cccc(OCC(=O)N2CCC(c3nc4ccccc4o3)CC2)c1C | 72%
CCC1CCCCN1CCCNC(=O)c1ccc2c(c1)sc1nc(-c3ccc(F)cc3)cn12 (configuration not stated) | 6% (active)
COCc1nc2ccccc2n1Cc1cccc(C)c1 | 81%
Cc1ccccc1C(=O)Nc1ccccc1-c1nc(-c2ccccc2)no1 | 95%
O=C(Nc1ccc(N2CCN(CCOc3ccc(Cl)cc3)CC2)c(C(=O)O)c1)c1ccc(F)cc1 | -3% (active)
CSc1nc(C)cc(Nc2cccc(C(=O)O)c2)n1 | 87%
CCc1ccccc1NC(=O)CSc1nnc2ccc3ccccc3n12 | 80%
O=C(CCC1N=C2c3ccccc3N=C(SCc3ccccc3Cl)N2C1=O)N1CCN(c2ccccc2)CC1 (configuration not stated) | 65%
COc1ccccc1CCNC(=O)Cn1ccc2cc(S(=O)(=O)N3CCCCC3)ccc21 | 87%
CCN(Cc1ccccc1)S(=O)(=O)c1ccc(F)c(C(=O)Nc2cc(C(F)(F)F)ccc2Cl)c1 | -1% (active)
COc1cccc(NC(=O)CCc2nnc3n(Cc4ccccc4Cl)c(=O)c4ccccc4n23)c1 | 84%
Cc1ccc(Cc2c(C)nc3c(-c4ccccc4)c(C)[nH]n3c2=O)cc1 | -11% (active)
Cc1cccc(-n2c(=O)c3c(c4cc(C)ccc4n3C)n(Cc3ccccc3F)c2=O)c1 | 153%
COc1ccc(OC)c(-n2cnc3cc(C(=O)NC4CCCC4)ccc32)c1 | 72%
Cc1ccc(NC(=O)Nc2nnc(N3CCCCC3)s2)c(C)c1 | 97%
CCc1ccc2ncc3c(-c4ccccc4)nn(-c4ccccc4)c3c2c1 | 7% (active)
CC(C)(C)OC(=O)N1CCC(c2c(C(=O)NCc3ccccn3)cnn2-c2ccccc2)CC1 | 73%
COc1cc(Cn2c(=O)sc3ccccc32)ccc1OCCC(C)C | -4% (active)
CCOC(=O)Cn1c(=O)n(-c2ccccc2OC)c2nc(-c3ccc(C(C)C)cc3)nc(C(N)=O)c21 | 82%

SMILES | survival
CCn1c(NCc2ccc(OC)c(OC)c2)nc2ccccc21 | 127%
Cc1nn(-c2ccccc2)c(-n2cccc2)c1C(=O)NCCc1ccc(Cl)cc1 | 2% (active)
Cc1ccccc1CN1CCCN(CC(=O)Nc2c(C)cccc2C)S1(=O)=O | 66%
NC(=O)C1CCCN1S(=O)(=O)c1ccc(F)cc1 (configuration not stated) | 110%
Cc1ccc(CN2C(=O)c3ccccc3Sc3ccc(C(=O)NCc4ccco4)cc32)cc1 | 55%
Cc1ccc(S(=O)(=O)N2CCN(C(=O)CN3CCOCC3)C2C(C)C)cc1 (configuration not stated) | 105%
COC(=O)c1c(NC(=O)c2c(OC)cccc2OC)sc2c1CCCC2 | 3% (active)
CCCCN1C(C(=O)c2ccccc2)=C(OC(=O)CC)c2ccccc2S1(=O)=O | 0% (active)
CC1=C(C(=O)NCc2cccc(Br)c2)C2(CCCCC2)OC1=O | 82%
COc1ccccc1CN1CCNC(=O)C1=O | 77%
COc1cc(C(=O)Nc2ccc(OCc3cc(=O)n4cccc(C)c4n3)cc2)cc(OC)c1OC | 133%
C#CCSc1nc2sc3c(c2c(=O)n1Cc1ccccc1)CCCC3 | 44%
CSc1ncc(C(=O)N2CCN(c3cccc(Cl)c3)CC2)c(C)n1 | -3% (active)
Cc1ccc(-n2ncc(C(=O)NCc3ccccn3)c2C2CCN(C(=O)OC(C)(C)C)CC2)c(C)c1 | 45%
FC(F)(F)c1cccc(N2CCN(c3nc4ccccc4n4cnnc34)CC2)c1 | 2% (active)
COc1ccc(Cn2ccc3nc(C)c(C(=O)NCc4cccc(OC)c4)cc3c2=O)cc1 | 75%
CC(=O)c1cccc(NC(=O)Cn2c(SCC(=O)Nc3ccc(F)cc3)nc3ccccc32)c1 | -3% (active)
Cc1cccc(OC(=O)c2snnc2C)c1C | 80%
CCOc1ccccc1NC(=O)c1ccc(F)c(S(=O)(=O)N2CCN(c3ccc(F)cc3)CC2)c1 | 60%
Cc1ccc(NC(=O)CC(C)S(=O)(=O)c2ccc3c(c2)NC(=O)CO3)c(Cl)c1 (configuration not stated) | 87%
Cc1cc(C)cc(NC(=O)Cn2nnc(C(=O)NCCc3ccccc3)c2N)c1 | 93%
Cc1ccc(C)c(N2CCN(C(=O)c3cc(C)nc4c3c(C)nn4-c3ccccc3)CC2)c1 | 134%

SMILES | survival
CCOc1ccc(CNC(=O)c2ccc3c(c2)nc2n3CCOC2)cc1OC | 1% (active)
Oc1ccccc1C(C#Cc1ccccc1)N1CCOCC1 (configuration not stated) | 110%
Cc1ccc(NC(=O)C(Cc2ccccc2)n2cccc2)c(C)c1 (configuration not stated) | 81%
COc1ccccc1OC(C)C(=O)Nc1cccc(-c2nc3ccccc3s2)c1 (configuration not stated) | 29%
COc1ccc(OC)c(NC(=O)N2CCC(CN3CCCCC3)CC2)c1 | 70%
COC(=O)c1ccc(Cl)cc1NC(=O)N(Cc1ccc(C)o1)C1CCN(C(C)=O)CC1 | 76%
O=C(NCCc1ccc(F)cc1)C(=O)NCC(c1ccco1)S(=O)(=O)c1cccs1 (configuration not stated) | 53%
Cc1csc2nc(COC(=O)c3cccc(NC(=O)COc4ccc(Cl)cc4)c3)cc(=O)n12 | 78%
Cc1cc(C)cc(NC(=O)CN2C(=O)COc3ccc(S(=O)(=O)Nc4ccccc4)cc32)c1 | 98%
Cc1cccc(-n2ncc(C(=O)Nc3ccc4c(c3)OCO4)c2C2CCN(C(=O)OC(C)(C)C)CC2)c1 | 89%
Cc1ccc2ccc3cc(C(=O)N4CCN(c5ccccc5F)CC4)nc3c2[nH]1 | 78%
CNS(=O)(=O)c1cn(CC(=O)Nc2ccc(C)cc2C)cc1S(=O)(=O)NC | 121%
Cn1c(C(C(=O)NCC2CCCO2)N(C(=O)Cn2nnc3ccccc32)c2ccc3c(c2)OCO3)nc2ccccc21 (configuration not stated) | 111%
CCOC(=O)N1CCC(NC(=O)c2c(C)nn(-c3cccc(C)c3)c2-n2cccc2)CC1 | 85%
CC1(CCC(=O)O)NNC(=S)NN1 | 101%
COc1ccc(CCNC(=O)CCc2c(C)c3cc4c(C)coc4c(C)c3oc2=O)cc1OC | 105%
CC(C)Sc1nc2sc3c(c2c(=O)n1-c1ccccc1)CCCC3 | -2% (active)
Cc1ccc2nc(-c3c[nH]c4ccccc34)c(Nc3ccc(F)cc3)n2c1 | 72%
COc1ccc(NC(=O)c2oc3ccccc3c2NC(=O)Cc2coc3ccc(C)cc23)cc1 | 85%
COc1ccc(-c2nc3ccccc3o2)cc1NC(=O)Cc1ccc(Cl)cc1 | 68%
Cc1cn2c(=O)cc(COC(=O)c3cccc(NC(=O)COc4ccccc4Cl)c3)nc2s1 | 124%
CCCCN(C)CCCNC(=O)c1cc(-c2ccc(Br)s2)nc2ccccc12 | 26% (active)

SMILES | survival
Cc1ccc(C)c(Nc2nc3nonc3nc2Nc2cccc(C)c2C)c1 | 4% (active)
CCOc1ccc(C(=O)NCCSc2c(C)[nH]c3ccccc23)cc1OCC | 86%
CCOC(=O)C1(CC)C(=O)OC(C(=O)NC2CCCCC2)C1C (configuration not stated) | 112%
COC(=O)c1cc2oc3ccccc3c2n1Cc1ccc(C)cc1 | 82%
COc1ccc(N2CCN(C(CNC(=O)CC(C)C)c3ccc4c(c3)OCO4)CC2)cc1 (configuration not stated) | 83%
Cc1ccc(-c2c(C(=O)NCCc3ccc(Cl)cc3)oc(=O)c3ccccc23)cc1 | 57%
Cc1ccc(-c2ccc(=O)n(CC(=O)NCCc3ccc(Cl)cc3)n2)cc1 | 73%
CCC1CCc2c(sc(NC(=O)C3c4ccccc4Oc4ccccc43)c2C(=O)OC)C1 (configuration not stated) | 80%
O=C(COc1ccccc1)OCc1cc(=O)n2nc(-c3cccs3)sc2n1 | 75%
COc1ccccc1C(=O)NC(=O)Nc1ccc(-n2nc(C(F)(F)F)cc2C(F)(F)F)cc1 | 101%
CC(C)OC(=O)C1=C(N)OC2=C(C(=O)CCC2)C1c1ccccc1F (configuration not stated) | 114%
COc1cc(C(=O)OCc2cc(=O)n3ccsc3n2)cc(OC)c1OC | -4% (active)
CCCN(C(=O)c1cc2c(Cl)nc3ccccc3c2s1)c1cccc(C)c1 | 1% (active)
Cc1ccc(CNC(=O)CCC(=O)N2CC3CCCN3c3ccccc32)cc1 (configuration not stated) | 82%
CCCS(=O)(=O)N1CCN(Cc2ccc(OC)c(OCC)c2)CC1 | 103%
COc1ccc(C2c3c(-c4c(C)cc(C)cc4O)n[nH]c3C(=O)N2Cc2ccco2)cc1 (configuration not stated) | 15%
CCN(CC)C(=O)c1sc2c(c1C)c(=O)n(Cc1ccccc1)c(=O)n2Cc1ccc(Cl)cc1 | 73%
CCCC(=O)N1CCN(c2nc3c(OC)ccc(C)c3s2)CC1 | 14% (active)
CC(C)(C)C(=O)Nc1cccc(-c2cn3cccnc3n2)c1 | 70%
O=C(COCc1cc(-c2cccs2)on1)Nc1cccc(Cl)c1Cl | 59%
Cc1ccccc1Nc1c(-c2ccc(N3CCOCC3)cc2)nc2cccc(C)n12 | 59%
